Screening results deposited in PubChem BioAssay by several laboratories.
Efflux pump inh: blocks antifungal efflux pumps in multiplex yeast assay; S. cerevisiae Candida pump triplex, Nile Red efflux; inhibition, % at 10 µM; 0.44% of 330,000 active; AID 485275;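 active = plate passing quality check with inhibition over a set limit, or well fluorescence over plate mean plus 4 SD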;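 note: Nile Red retained in pooled yeast measured as flow cytometry median fluorescence; 0% = buffer negative control and 100% = Enniatin B positive control; higher means more Nile Red kept so more efflux inhibition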
SUMO Mot1 rescue: inhibitors of SUMOylation pathway: yeast Mot1-301 growth rescue; S. cerevisiae Mot1-301 growth rescue, ATP luminescence, 38.5C; percent above DMSO median, 100 means doubled; growth rescue, % at 18.8 µM; AID 2716; 1% of 320,000 active;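 active = every valid replicate shows activation above 250% relative to neutral control wells; inactive = the rest, any valid replicate at or below 250%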;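 note: OY570 slx delta 5 strain wells were the positive control but not used for scaling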
SKN-1 block: C. elegans SKN-1 inhibition. C. elegans VP596 Pgst-4::GFP/RFP ratio, acrylamide-induced, 24 h. inhibition, % at 21.8 µM. 0.49% of 360,000 active. AID 624304;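 active = interference check ratio from 0.5 to 1.5 plus GFP to RFP signal ratio inhibition reaching or exceeding a fixed threshold, cut at about 30% in these data, passing the limit was not always enough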
sPLA2-III inh: Inhibits HGIII-sPLA2 liposome hydrolysis, primary screen; Q9NZ20; QFRET BODIPY PC-A2 liposome hydrolysis, fluorescence; inhibition, % at 12.2 µM; 0.56% of 370,000 active; AID 743126;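 active = inhibition above mean plus 3 SD of compounds lying within the high and low control bounds, cut at about 19% in these data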;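 note: 0% = median of test compound wells and 100% = no enzyme DMSO wells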
Target sequence (Q9NZ20 whole entry, looked up): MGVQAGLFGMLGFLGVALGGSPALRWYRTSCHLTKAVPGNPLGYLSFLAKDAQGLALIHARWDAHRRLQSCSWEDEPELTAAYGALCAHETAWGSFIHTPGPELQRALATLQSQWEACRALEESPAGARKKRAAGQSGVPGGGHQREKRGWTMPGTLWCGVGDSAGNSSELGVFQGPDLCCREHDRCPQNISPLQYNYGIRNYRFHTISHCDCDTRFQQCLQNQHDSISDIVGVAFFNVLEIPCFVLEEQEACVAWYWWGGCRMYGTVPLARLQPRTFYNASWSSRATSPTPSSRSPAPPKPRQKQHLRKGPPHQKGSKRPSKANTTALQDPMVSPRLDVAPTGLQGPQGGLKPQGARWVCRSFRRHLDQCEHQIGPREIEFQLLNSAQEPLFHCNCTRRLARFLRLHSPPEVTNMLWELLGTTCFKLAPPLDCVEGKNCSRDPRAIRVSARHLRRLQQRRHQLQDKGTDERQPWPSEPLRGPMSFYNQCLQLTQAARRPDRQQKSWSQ
Cmpd fluor yeast: compound fluorescence in yeast efflux pump counter-screen. S. cerevisiae AD/pABC3, flow cytometry. shares compounds with Efflux pump inh. 4% of 1,700 active. fluorescence ratio to DMSO, % at 10 µM;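 active = fluorescence ratio to DMSO above its plate's cutoff, the plate mean ratio plus 5 SD, cut at about 210% in these data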;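 note: unstained yeast with no Nile Red so the signal is compound autofluorescence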
CaMdr1 efflux inh: blocks the Candida albicans Mdr1 efflux pump in yeast | shares compounds with Efflux pump inh | S. cerevisiae AD/CaMDR1, Nile Red efflux, flow cytometry | inhibition, % at 10 µM | 1% of 1,700 active; in the data active = inhibition above about 26%;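 note: 0% = DMSO vehicle and 100% = reference inhibitor; higher means more Nile Red retained so more efflux inhibition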
Cdr2 pump inh: blocks the Candida albicans Cdr2 efflux pump in yeast. 4% of 1,700 active. S. cerevisiae AD/CaCDR2, Nile Red retention, flow cytometry. Nile Red retention ratio vs DMSO, % at 10 µM. shares compounds with Efflux pump inh; in the data active = Nile Red retention ratio vs DMSO above about 190%;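 note: higher ratio means more blocking of Cdr2 efflux of the dye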
CaCdr1 efflux inh: blocks the Candida albicans Cdr1 efflux pump in yeast | AID 588522 | shares compounds with Efflux pump inh | 1% of 1,700 active | S. cerevisiae AD/CaCDR1, Nile Red efflux, flow cytometry | inhibition, % at 10 µM;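 active = inhibition above the screen-wide mean plus twice its standard deviation, cut at about 32% in these data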
An asterisk follows results filed as active; nt = no result given. An excerpt weighted towards active compounds, which were near 2.2% of everything screened.

SMILES	Efflux pump inh	SUMO Mot1 rescue	SKN-1 block	sPLA2-III inh	Cmpd fluor yeast	CaMdr1 efflux inh	Cdr2 pump inh	CaCdr1 efflux inh
O=C(NC(=S)Nc1ccccc1N1CCOCC1)c1ccc(-c2cccc(Cl)c2)o1	11.1*	1.6	1.5	-0.5	104.6	0.0	89.3	0.2
O=C(O)CCSc1ncnc2sc(-c3ccccc3)cc12	-0.1	30.9	6.2	7.9	nt	nt	nt	nt
NS(=O)(=O)c1ccc(NC(=O)CSc2cn[nH]n2)cc1	-0.1	-8.4	9.3	-0.3	nt	nt	nt	nt
N#Cc1c(SCC(N)=O)nc2c(c1-c1ccc(O)cc1)CCCC2	0.1	-7.7	-9.5	-3.4	nt	nt	nt	nt
C[C@@H]1C=CCCO[C@]12C(=O)N(Cc1ccccc1C(F)(F)F)c1cccc(Br)c12	nt	nt	nt	7.2	nt	nt	nt	nt
C=CCC12C[C@@]3(O[C@H](c4ccc(C(F)(F)F)cc4)N=C3C[C@H](c3ccc(OC)cc3)[C@H]1C)N(Cc1ccc3c(c1)OCO3)C2=O	nt	nt	nt	9.2	nt	nt	nt	nt
Cc1ccccc1NC(=O)CCC(=O)N/N=C/c1cc([N+](=O)[O-])ccc1O	0.1	29.0	0.5	-13.7	nt	nt	nt	nt
CC(=O)C1=C(O)C(=O)N(CCC(=O)O)C1c1ccccc1[N+](=O)[O-] (configuration not stated)	0.0	-1.2	9.5	-3.6	nt	nt	nt	nt
CCn1cc(/C=C/c2cc[n+](C)cc2)c2ccccc21	5.0*	165.0	-26.7	-87.5	725.7*	3.0	112.0	3.5
COc1ccccc1C(=O)COC(=O)c1ccccc1OCC(=O)Nc1ccc(SC(F)F)cc1	11.1*	-23.4	5.5	-3.8	103.1	0.1	107.2	0.0
Cc1ccc(-n2nc3c(=O)n(CCCC(=O)NCCN4CCN(C)CC4)nc(C)c3c2C)cc1	5.4*	-16.8	-8.8	5.5	104.5	-0.5	98.5	-0.1
COc1ccc([C@H]2CC(=O)C=C(/C=C/c3ccc(C(F)(F)F)cc3)C2)cc1	0.0	10.9	4.0	4.9	nt	nt	nt	nt
O=C(NC(=S)Nc1ccc(N2CCOCC2)cc1)c1cccc([N+](=O)[O-])c1	0.0	-11.0	-1.4	4.4	nt	nt	nt	nt
O=C(O)c1ccccc1NS(=O)(=O)c1cccc2nsnc12	0.7*	-0.3	14.3	-3.4	100.3	-0.2	98.5	-0.1
CC1(C(=O)NS(=O)(=O)c2cccc(C#N)c2)CCN1C(=O)C/C=C/c1ccccc1 (configuration not stated)	nt	nt	-21.5	13.0	nt	nt	nt	nt
Cc1[nH]c2ccccc2c1/C=C/c1cc[n+](C)cc1	nt	nt	-4.9	-21.1	nt	nt	nt	nt
COc1ccccc1CNC(=O)C1CCC(CNS(=O)(=O)c2ccccc2)CC1 (configuration not stated)	0.0	-0.2	3.3	-3.5	nt	nt	nt	nt
COC(=O)c1cc(OC)c(OC)cc1NC(=O)c1cc(-c2ccccc2)nc2ccccc12	0.2	-2.6	-2.3	-3.2	99.8	-0.1	101.8	0.0
O=C(NC(=S)Nc1ccc2[nH]c(=O)[nH]c2c1)c1cncc(Br)c1	0.8*	-6.1	-5.0	1.6	103.4	-0.3	101.5	-0.1
O=C(COC(=O)c1ccc(Cl)cc1O)NCCN1C(=O)CSC1=O	0.1	107.4	-3.8	-6.5	108.3	0.0	112.0	0.0
COc1cc(NC(=O)c2ccccc2-c2ccccc2)cc(OC)c1	-0.1	-20.0	2.9	-8.2	nt	nt	nt	nt
N#Cc1ccccc1NC(=O)CSc1ccc([N+](=O)[O-])cn1	-0.1	-11.7	-13.6	-2.6	nt	nt	nt	nt
CC(C)N(CCNC(=O)COc1ccc2oc3c(c2c1)CCCC3)C(C)C	0.5	-7.7	-11.9	-1.3	nt	nt	nt	nt
CC1CC(=O)N(CC(=O)Nc2ccc3c(c2)OCCO3)c2ccccc2S1 (configuration not stated)	-0.1	-13.8	7.4	-3.1	530.6*	5.3	109.4	-0.2
COc1cccc(CNC(=O)[C@H]2CCCN2C(=O)[C@H]2CCCN2C(=O)c2ccc(F)cc2F)c1	nt	nt	nt	1.9	nt	nt	nt	nt
SMILES	Efflux pump inh	SUMO Mot1 rescue	SKN-1 block	sPLA2-III inh	Cmpd fluor yeast	CaMdr1 efflux inh	Cdr2 pump inh	CaCdr1 efflux inh
COc1ccccc1C(=O)N1CCC2CCN(C(=O)c3ccccc3)C2C1 (configuration not stated)	nt	nt	nt	11.6	nt	nt	nt	nt
O=C(COC(=O)C1=COCCO1)Nc1ccccc1	-0.2	-3.6	2.1	7.3	nt	nt	nt	nt
O=C(Nc1sc2c(c1C(=O)O)CCC2)c1ccccc1Cl	0.5*	341.3	-3.1	-3.3	100.3	-0.1	107.2	0.0
COc1ccc(N2C(=O)CC(N3CCN(c4ccc(C(=O)c5cccnc5)cc4)CC3)C2=O)cc1 (configuration not stated)	9.8*	-15.8	-6.2	-5.8	96.2	0.0	96.3	0.0
Cc1ccc(OCc2cccc(S(=O)(=O)N(C)C)c2)c([N+](=O)[O-])n1	0.2	-14.7	8.6	1.4	nt	nt	nt	nt
COc1ccc(/C=C2\SC(=S)N(CCC(=O)NC3=NCCS3)C2=O)cc1OC	5.5*	7.3	30.3	2.3	109.0	0.2	110.2	0.0
CCOCCCNC(=O)CN(c1cc([N+](=O)[O-])ccc1OC)S(C)(=O)=O	0.2	-2.1	1.8	7.7	nt	nt	nt	nt
CCOC(=O)c1ccc(Nc2cc(C)nc(-c3ccccc3)n2)cc1	30.7*	63.8	9.1	-18.8	102.2	-0.2	100.1	0.1
CN(C)c1ccc(/C=C/c2nc3ccccc3s2)cc1	0.6*	-25.9	26.8	2.9	97.8	0.3	116.5	0.0
CC(=O)c1cccc(CN2CCc3ccc(NC(=O)C4CCCO4)cc3C2)c1 (configuration not stated)	0.0	7.7	7.7	7.2	nt	nt	nt	nt
Nc1c(C(=O)O)ccc2c1C(=O)c1ccccc1C2=O	0.0	1.7	61.4	-0.6	nt	nt	nt	nt
CCn1ncc(Br)c1C(=O)Nc1sc2c(c1C(=O)OC)CCC2	0.4	-6.2	2.4	15.0	97.6	-0.1	111.6	-0.1
CCCCN=C(NNc1ccc(Br)cc1)C(=O)OCC	16.6*	126.5	0.2	6.7	100.0	-0.2	104.2	0.1
Cc1n[nH]c(=O)nc1NCCN(C)C	0.0	-13.5	9.4	2.9	nt	nt	nt	nt
CC(C)n1cc(/C=C/c2cc[n+](C)cc2)c2ccccc21	nt	nt	-41.6	-77.8	472.1*	1.2	95.4	0.5
COc1cc(/C=C/c2nc3ccccc3s2)cc(OC)c1O	0.8*	3.5	20.6	-4.8	81.2	0.0	84.8	-0.2
CC(C)CCOc1ccc(C(=O)N2CCN(c3ncccn3)CC2)cc1	3.5*	7.2	-10.7	-6.0	106.2	0.0	101.8	-0.1
O=C(CN1C(=O)c2ccccc2C1=O)Oc1ccc(F)cc1	0.0	23.0	nt	nt	nt	nt	nt	nt
O=C(CN1C(=O)CC(c2ccco2)Sc2ccccc21)NCc1ccc2c(c1)OCO2 (configuration not stated)	9.8*	-4.1	-13.1	nt	82.2	-0.1	86.9	-0.3
O=[N+]([O-])c1cc(Cl)c(O)c2ncccc12	nt	nt	6.4	-11.7	nt	nt	nt	nt
Cc1cccc(S(=O)(=O)Nc2nc3ccccc3nc2Nc2ccc3c(c2)OCO3)c1	10.0*	556.8	8.5	-2.9	105.8	-0.1	118.2	0.0
COc1cc(NC(=O)c2cc(-c3ccccc3)nc3c2cnn3C(C)C)cc(OC)c1OC	1.0*	15.3	9.5	nt	100.2	-0.2	99.3	-0.5
